Screens (PubChem)
Shown is part of a subset that was picked to be rich in hits.
Dicer inh: human Dicer pre-microRNA cleavage inhibition. Q9UPY3. z-score at 25 µM. actives 6% (n = 47,000). cat-ELCCA pre-miR-21 Dicer processing, chemiluminescence; stronger effect = higher value; in the data active = z-score above about 3, passing the limit was not always enough;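 also: plate controls were vehicle for no effect and no enzyme for full effect; higher signal means more uncleaved substrate so more Dicer inhibition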
Target sequence (Q9UPY3 whole entry, looked up): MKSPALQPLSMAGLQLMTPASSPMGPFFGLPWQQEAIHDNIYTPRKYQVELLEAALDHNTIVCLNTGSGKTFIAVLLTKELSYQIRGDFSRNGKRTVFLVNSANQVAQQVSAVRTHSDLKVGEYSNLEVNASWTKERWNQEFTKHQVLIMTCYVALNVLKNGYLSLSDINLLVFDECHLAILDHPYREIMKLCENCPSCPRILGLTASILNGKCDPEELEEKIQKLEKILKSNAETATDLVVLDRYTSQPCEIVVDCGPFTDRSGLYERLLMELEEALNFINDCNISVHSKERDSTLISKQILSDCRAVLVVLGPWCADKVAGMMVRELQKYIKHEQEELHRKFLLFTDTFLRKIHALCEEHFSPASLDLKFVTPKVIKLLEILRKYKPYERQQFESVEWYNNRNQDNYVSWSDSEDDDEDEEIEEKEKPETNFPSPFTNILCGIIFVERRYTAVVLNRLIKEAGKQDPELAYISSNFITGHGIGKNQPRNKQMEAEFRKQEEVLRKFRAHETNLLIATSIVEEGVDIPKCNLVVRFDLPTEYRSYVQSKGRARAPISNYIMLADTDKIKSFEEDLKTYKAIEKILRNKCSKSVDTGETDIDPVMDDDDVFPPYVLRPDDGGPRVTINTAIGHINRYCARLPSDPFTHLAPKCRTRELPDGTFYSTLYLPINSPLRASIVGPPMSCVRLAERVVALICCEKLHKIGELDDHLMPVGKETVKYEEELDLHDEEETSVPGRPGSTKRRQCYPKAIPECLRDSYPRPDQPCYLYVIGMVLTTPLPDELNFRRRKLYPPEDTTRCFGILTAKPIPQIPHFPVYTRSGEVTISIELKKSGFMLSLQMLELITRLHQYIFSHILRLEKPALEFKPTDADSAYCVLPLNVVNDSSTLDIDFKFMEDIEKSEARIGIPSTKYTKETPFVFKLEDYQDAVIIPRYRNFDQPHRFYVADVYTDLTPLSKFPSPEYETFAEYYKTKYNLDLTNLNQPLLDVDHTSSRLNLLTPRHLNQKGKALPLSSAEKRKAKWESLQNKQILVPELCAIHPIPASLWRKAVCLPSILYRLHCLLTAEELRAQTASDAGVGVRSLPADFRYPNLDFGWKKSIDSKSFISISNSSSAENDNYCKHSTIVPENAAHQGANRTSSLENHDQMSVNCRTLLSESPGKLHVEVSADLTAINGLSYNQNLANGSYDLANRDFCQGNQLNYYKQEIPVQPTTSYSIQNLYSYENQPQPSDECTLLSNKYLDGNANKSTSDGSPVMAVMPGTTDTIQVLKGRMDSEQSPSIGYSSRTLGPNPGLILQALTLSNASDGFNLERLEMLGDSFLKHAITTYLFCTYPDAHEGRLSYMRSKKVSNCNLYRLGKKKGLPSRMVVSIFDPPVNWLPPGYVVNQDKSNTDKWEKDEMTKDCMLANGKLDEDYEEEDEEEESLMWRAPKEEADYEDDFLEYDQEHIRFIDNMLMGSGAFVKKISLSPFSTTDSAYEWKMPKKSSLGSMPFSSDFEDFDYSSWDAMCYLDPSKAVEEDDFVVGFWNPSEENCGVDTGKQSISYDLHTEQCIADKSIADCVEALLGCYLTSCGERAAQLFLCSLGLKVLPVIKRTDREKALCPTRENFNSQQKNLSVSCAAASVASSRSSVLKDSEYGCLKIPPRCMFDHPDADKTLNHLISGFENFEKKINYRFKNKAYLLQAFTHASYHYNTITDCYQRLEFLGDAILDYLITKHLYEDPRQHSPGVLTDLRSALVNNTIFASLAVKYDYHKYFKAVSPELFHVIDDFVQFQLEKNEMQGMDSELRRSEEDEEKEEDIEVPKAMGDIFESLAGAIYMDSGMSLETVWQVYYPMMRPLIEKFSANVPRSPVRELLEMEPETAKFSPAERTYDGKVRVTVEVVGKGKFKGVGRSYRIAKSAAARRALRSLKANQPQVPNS
Starred values were filed as active, the others as inactive.

SMILES	Dicer inh
Cn1c(=O)c2c(nc(Sc3nnc(N)s3)n2C)n(C)c1=O	3.1*
COc1ccc(OC)c(SCC(=O)O)c1	-1.8
Cn1c(=O)n(CC(=O)O)c(=O)c2c1nc1n2CCCN1c1ccc(F)cc1	0.5
c1ccc2c(c1)nc(NCc1ccncc1)n2CCN1CCCCC1	2.6
CNS(=O)(=O)c1cc(-c2nnc3c4ccccc4c(C)nn23)ccc1OC	1.6
C=CCNc1sc(C(=O)OC)c(N)c1C(=O)OC	-0.6
CCCC(=O)c1cc2cc(Br)cc(Br)c2oc1=O	-0.04
Cc1[nH]nc2c1C1(CCN(Cc3ccccc3)CC1)C(C#N)=C(N)O2	-5
O=C1Nc2c(cccc2C(F)(F)F)C1=O	-3.3
CN(C)c1ccc(C2CC(=O)c3ccccc3N2)cc1 (stereo not drawn)	2.4
CCCc1c(Cc2c(F)cccc2Cl)c(=O)oc2cc(OC(=O)COC)ccc12	4.4*
CC(=O)Nc1ncc2c(n1)CC(c1ccco1)CC2=O (stereo not drawn)	1
COC(=O)C1=C(C)NC2=C(C(=O)c3ccccc32)C1c1cc(Br)ccc1OCC(=O)O (stereo not drawn)	0.3
COc1cc(C2c3c(oc4ccccc4c3=O)C(=O)N2c2nnc(C)s2)ccc1OCCC(C)C (stereo not drawn)	-0.62
OC1(c2ccc(Cl)cc2)CCN(Cc2cn[nH]c2-c2ccccc2)CC1	-1.4
O=C(Nc1ccncc1)c1cc([N+](=O)[O-])ccc1Sc1ccccc1	-0.02
Cc1cc(O)ccc1Nc1nc(-c2cccnc2)cs1	1.9
COC(OC)c1nc(SCC(=O)Nc2ccc(C(F)(F)F)cc2)ncc1C(=O)O	-0.87
C=CCN1C(C(=O)c2ccccc2)=C(OC(=O)CN2C(=O)CCC2=O)c2ccccc2S1(=O)=O	-0.81
COc1nnc(-c2ccc(N3CCOCC3)c(NC(=O)NC3CCCCC3)c2)c2ccccc12	2.3
COc1ccc(C(=O)CSc2nc(C)cc(C)n2)cc1C	-0.42
CC(=O)Nc1ccc(-n2sc3c(c2=S)-c2ccccc2NC3(C)C)cc1	5.3*
NNC(=O)c1[nH]c2ccc([N+](=O)[O-])cc2c1-c1ccccc1	-1.7
COCc1cc(C)nc(SCC(=O)NC2CCCCC2)c1C#N	1.5
Cc1onc(-c2c(Cl)cccc2Cl)c1CSC(=S)N(C)C	6.6*
SMILES	Dicer inh
CN(C)c1cc(-c2ccc(Cl)c(Cl)c2)oc(=O)c1Cl	-0.53
CC(=O)N1C(=O)CC(c2ccccc2)Sc2ccccc21 (stereo not drawn)	-0.64
COc1ccccc1OCCn1cc(C(=O)c2ccco2)c2ccccc21	0.14
Cc1ccc(-c2cnc(NCc3ccc(F)cc3)n2C)cc1C	0.53
O=C1C2ON(c3ccccc3)C(c3ccccc3O)C2C(=O)N1c1ccc(Br)cc1 (stereo not drawn)	3.4*
COc1nc(C)cc(C(F)(F)F)c1C#N	0.61
Cc1nnc(N2C(=O)C(O)=C(C(=O)c3cccs3)C2c2ccc(F)cc2)s1 (stereo not drawn)	3.8*
Cc1ncc(CSCC(=O)Nc2cc(C(F)(F)F)ccc2Cl)c(CO)c1O	-0.64
CC(C)(C)C1CCC(OC(=O)Cn2cnc([N+](=O)[O-])n2)CC1 (stereo not drawn)	3.1*
O=C(N/N=C/c1ccccc1Cl)N/N=C/c1ccccc1Cl	3.8*
COc1cccc(CN2CCN(Cc3ccccc3Br)CC2)c1OC	1.4
Cc1ccc(-c2nc3cc(N)ccc3o2)cc1Cl	1.5
CSc1ccccc1NC(=O)C1CC(c2cccc(Br)c2)=NO1 (stereo not drawn)	-0.87
CN(/N=C/c1ncc(C(F)(F)F)cc1Cl)C(=O)c1ccc(Cl)cc1	-0.34
Cc1nc2ccccn2c1C(=O)NNS(=O)(=O)c1sc2ccc(Cl)cc2c1C	-0.07
Cc1[nH]nc2c1C(c1ccccc1)C(C#N)=C(N)O2 (stereo not drawn)	-1.2
Cc1ccc(Cc2nn3c(C(=O)c4cccs4)nn(-c4ccc(Cl)cc4)c3nc2=O)cc1	0.02
O=C(Nc1ccccc1)Nc1ccc2nnsc2c1	-0.47
CCSc1nnc2c(n1)OC(c1cc(OC(C)=O)ccc1Cl)N(C(C)=O)c1ccccc1-2 (stereo not drawn)	0.46
O=C1NC(c2ccc(Cl)cc2)Nc2ccccc21 (stereo not drawn)	-0.49
Oc1ccccc1-c1nc2c3c4c(sc3ncn2n1)CCCCC4	2.4
N/C(=N\S(=O)(=O)c1cc(C(F)(F)F)cc(C(F)(F)F)c1)c1ccccc1	0.93
CC(C)C(N)C(O)(c1ccccc1)c1ccccc1 (stereo not drawn)	3.9*
COc1cc(/C=N/Nc2nc3c(N)ncnc3n2[C@H]2O[C@@H](CO)[C@H](O)[C@@H]2O)ccc1O	0.07
Cc1nn(-c2ccccc2)nc1CNC(=O)c1sc(-c2ccc(C(F)(F)F)cc2)nc1C	-0.73
SMILES	Dicer inh
CCOc1ccc(C(=O)CC2(O)C(=O)Nc3ccccc32)cc1 (stereo not drawn)	3.4*
Cn1cnc([N+](=O)[O-])c1N1CCC(C(N)=O)CC1	-1.6
CC(C)(C)/C(O)=C/c1nc2cc([N+](=O)[O-])ccc2[nH]c1=O	0.03
S=c1[nH]nc(CSCc2cccc3ccccc23)n1C1CCCCC1	3.6*
COc1ccc(Cc2nnc3sc(/C=C/c4ccccc4)nn23)cc1	2.6
COc1cc(OC)c(C2Nc3cccc4cccc(c34)N2)c(OC)c1	1.8
C=C(C)Cc1c(C)nc(SCC)[nH]c1=O	1.6
COc1c(Cl)cccc1-c1cn2ccccc2n1	-1.6
Fc1ccc(NCc2ccc3c(c2)OCO3)cc1	323
CCNc1nc(-c2ccc(Cl)cc2)c(-c2ccc(C)cc2)s1	-2.2
O=C1C(=O)N(Cc2cccnc2)C(c2ccc3c(c2)OCO3)/C1=C(\O)c1ccc(Cl)cc1 (stereo not drawn)	-0.04
Cc1cc(C)cc(N2CC(O)=C(c3nc4ccccc4s3)C2=N)c1	1.2
O=C(CCc1ccccc1)Nc1nc2n(n1)C(c1ccc(F)cc1)C=C(c1ccccc1)N2 (stereo not drawn)	1.1
COc1ccc(C2C(C(=O)OC3CCCC3)=C(C)NC3=C2C(=O)CCC3)cc1 (stereo not drawn)	0.89
C=C(C)CSc1nnc2c3sc4nc(N5CCOCC5)c5c(c4c3ncn12)CC(C)(C)OC5	3.2*
C=CCSc1nnc2c(n1)OC(c1ccccn1)N(C(C)=O)c1ccccc1-2 (stereo not drawn)	0.51
CC(=O)NOC(=O)c1c(-c2c(Cl)cccc2Cl)noc1C	0.86
CCN(CC)OC(=O)Nc1c(-c2c(Cl)cccc2Cl)noc1C	0.04
Oc1ccc2c(c1)c(-c1ccccc1)nn2-c1ccccc1	-0.77
COc1ccc(/C(C)=N/OC(=O)c2cc(OC)c(OC)c(OC)c2)cc1CSc1ccccn1	-0.4
C=CCOc1ccc(/C(O)=C2/C(=O)C(=O)N(CCCOC)C23C(=O)N(C)c2ccccc23)cc1C (stereo not drawn)	2.7
O=C(NNc1c(Cl)cncc1Cl)Nc1ccc(Cl)cc1	2.1
O=S1(=O)N=C(Nc2ccc(N3CCOCC3)cc2)c2ccccc21	1.6
Cn1nc(C(F)(F)F)c(-c2ccccc2)c1N	0.68
CCOC(=O)C1=C(C)NC2=C(C(=O)CC(C)(C)C2)C1c1cc(OC)ccc1OC (stereo not drawn)	-1.1
SMILES	Dicer inh
COc1cccc(/C=N/NC(=O)C2CCCN(C(=S)NNC3CC4C=CC3C4)CC2)c1O (stereo not drawn)	3.7*
CCCNS(=O)(=O)c1ccc(OC)c(-c2nnc3c4ccccc4c(C)nn23)c1	0.63
CCOc1cc(C2Nc3ccc4ccccc4c3C3=C2C(=O)CC(C)(C)C3)ccc1O (stereo not drawn)	0.64
CCCCC(=O)Nc1nc2ccc(S(C)(=O)=O)cc2s1	1.5
CSc1scc2c1-c1nc(SCc3cccc(C(F)(F)F)c3)ncc1CC2	-1.2
Cc1cc(C)n2c(SC3CCCCC3NS(=O)(=O)c3ccc(Cl)cc3)nnc2n1 (stereo not drawn)	3.6*
NNC(=O)c1oc2nc(-c3ccc(Cl)cc3)cc(-c3ccccc3)c2c1N	-2.9
